We go through seven compounds from PubChem BioAssay (Tox21).

A number with no mark means an inactive call. Records with an inconclusive call do not appear. The source made the active and inactive calls. Unless noted, calls follow the shape of the dose curve; as a rule, active = well fitted curve in the direction sought with a large enough effect in the repeat runs; inconclusive = weak or mixed curves; inactive = no such curve, though single readings can be large; an effect the other way counts as inactive or inconclusive.

Test [1] concerns the target Luciferin 4-monooxygenase (Photinus pyralis) (UniProt P08659). As to the kind of experiment: qHTS assay to identify small molecule inhibitors of firefly luciferase (AID 1224835). Also: nearly all actives have a fitted effect of over 25% in size. Summed up: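 Inhibition of purified Photinus luciferase is measured by luminescence. Substrate levels (D-luciferin, ATP) sit at their KM values. Each compound is tested in a concentration series.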

In test [2] the target is Nuclear receptor subfamily 1 group I member 3 (Homo sapiens) (UniProt Q14994). As to the kind of experiment: qHTS assay to identify small molecule antagonists of the constitutive androstane receptor (CAR) signaling pathway (AID 1224838). Also: nearly all actives have a fitted effect of over 40% in size. Also: potency is read from the fitted curve at half-maximal effect. The essentials:
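Inhibition of CITCO-driven (50 nM final) CYP2B6 reporter expression is measured in HepG2 cells stably carrying hCAR. Fifteen compound concentrations are applied for 24 h at 37 C, followed by luciferase luminescence.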
For orientation: qHTS replaces the single test concentration by a dilution series.

A short description of test [3]: qHTS assay to identify small molecule antagonists of the estrogen related receptor signaling pathway with the pleiotropic PPARgamma coactivator (PGC) from Tox21 10K library - cell viability counter screen (AID 1224840; active = well fitted cell-killing curve with a large enough effect in the repeat runs, not every such curve was filed as active; also: nearly all actives have a fitted effect of over 40% in size). The essentials:
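Readout: fluorescence intensity from CellTiter-Fluor after 30 min at 37 C/5% CO2. Preceded by 17.5 h treatment of PGC/ERR cells with DMSO-dissolved compounds, added 6 h post-seeding.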

Test [4] can be described thus: qHTS assay to identify small molecule antagonists of the estrogen related receptor signaling pathway with the pleiotropic PPARgamma coactivator (PGC) from Tox21 10K library (AID 1224841; call rule not given here; also: actives are mostly falling curves and most rising ones were filed inactive; nearly all actives have a fitted effect of over 50% in size; also: potency is read from the fitted curve at half-maximal effect). Summed up: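 One-Glo luminescence, measured after half an hour at room temperature, quantified reporter output of PGC/ERR cells. These had been plated at 2,000 per well, incubated 6 h, dosed with compounds in DMSO, then kept 18 h at 37 C.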

The nature of test [5]: qHTS assay to identify small molecule agonists of the estrogen related receptor signaling pathway with the pleiotropic PPARgamma coactivator (PGC) from Tox21 10K library (AID 1224842). Also: nearly all actives have a fitted effect of over 15% in size. The essentials: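 Luminescence from One-Glo (30 min, room temperature) measured after PGC/ERR cells had 18 h at 37 C with pinned compound (23 nL in DMSO). Cells had been seeded at 2,000 per well and pre-incubated 6 h.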

Test [6] concerns the target Thyrotropin receptor (Homo sapiens) (UniProt P16473). As to the kind of experiment: qHTS assay to identify small molecule agonists of the thyroid stimulating hormone receptor (TSHR) signaling pathway (AID 1224843; calls by dose curve; also: nearly all actives have a fitted effect of over 45% in size). The essentials: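 Agonist activity read as cAMP rise via d2/cryptate HTRF competition, 1 h room-temperature detection, in HEK293 cells expressing TSHR. Fifteen-point titrations, each run in triplicate, with a 30 min room-temperature incubation beforehand.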

Test [7] can be described thus: qHTS assay to identify small molecule agonists of the hypoxia (HIF-1) signaling pathway - cell viability counter screen (AID 1224844; calls by dose curve; also: nearly all actives have a fitted effect of over 50% in size). The essentials:
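In this counter screen, HRE-bla ME-180 cell viability after 17 hrs of compound exposure at 37C was read by CellTiter-Glo luminescence, multiplexed with the beta-lactamase reporter measurement.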

Test [8] is described as follows: qHTS assay to identify small molecule agonists of H2AX (AID 1224845; active = well fitted activation curve with a large enough effect in the signal ratio in the repeat runs, not every such curve was filed as active; the % refers to the signal ratio). The essentials:
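Phospho-H2AX Ser139 measured by HTRF (ex 320 nm; em 665 and 620 nm) after 24 hr antibody incubation. Compounds, 15 concentrations, 0.76% DMSO, were applied to CHO-K1 cells for 3hr at 37C before lysis.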

The nature of test [9]: qHTS assay to identify small molecule agonists of the hypoxia (HIF-1) signaling pathway (AID 1224846; active = well fitted activation curve with a large enough effect in the signal ratio in the repeat runs, not every such curve was filed as active; the % refers to the signal ratio). The essentials:
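ME-180 HRE-bla reporter cells; compounds in DMSO, 17 h at 37C; read-out beta-lactamase via CCF4-AM FRET.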

Test [10] can be described thus: qHTS assay to identify small molecule agonists of H2AX - cell viability counter screen (AID 1224847; calls by dose curve; also: nearly all actives have a fitted effect of over 30% in size; also: potency is read from the fitted curve at half-maximal effect). The essentials: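 Wild-type CHO-K1 cells (10% FBS medium) were plated overnight at 37C, exposed to compounds at 15 concentrations for 3 hr at 37C (0.76% DMSO final), and viability was read as CellTiter-Glo luminescence after 30 min at room temperature.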
Test [11] in a line: qHTS assay to identify small molecule antagonists of the estrogen related receptor (ERR) signaling pathway from Tox21 library (AID 1224848). Also: nearly all actives have a fitted effect of over 50% in size. Also: potency is read from the fitted curve at half-maximal effect. Summed up:
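Luciferase luminescence (ONE-Glo, 30 min room temperature) was the read-out. Cells of the NTP-supplied ERR line, 2,000 per well, were given 6 h at 37 C before compound addition in DMSO and 18 h exposure at 37 C.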

Test [12] is described as follows: qHTS assay to identify small molecule agonists of the estrogen related receptor (ERR) signaling pathway from Tox21 library (AID 1224849; calls by dose curve; also: nearly all actives have a fitted effect of over 15% in size). The settings on record: ERR reporter cell line, ONE-Glo luciferase, 18 h; at 92.4 µM (top of the series) unless noted. Summed up: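 Luciferase activity in ERR pathway reporter cells served as the agonist readout; exposure lasted 18 h at 37 C, with ONE-Glo detection after 30 min at room temperature.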

Test [13] is described as follows: qHTS RealTime-Glo MT Cell Viability Assay in HepG2 cells - 24 hour (AID 1224867). Also: nearly all actives have a fitted effect of over 50% in size. The essentials: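 Tox21 10K library screened in qHTS format on HepG2 cells carrying RealTime-Glo reagents. Compounds were added after a 5 h preincubation, and the luminescent signal from continuous culture was measured repeatedly during 40 h treatment.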
A short description of test [14]: A CellTox Green Cytotoxicity Assay to monitor cytotoxicity in HEK293 cells - 0 hour (AID 1224869). Also: nearly all actives have a fitted effect of over 50% in size. Summed up: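 Real-time, in one plate: 600 HEK293 cells/well with dead-cell DNA dye, pinned compound after 5 h, 37 C incubation over 40 h; viable cells give no appreciable fluorescence.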
Test [15] in a line: qHTS assay to identify small molecule agonists of the constitutive androstane receptor (CAR) signaling pathway - cell viability counter screen (AID 1224836). Also: nearly all actives have a fitted effect of over 45% in size. Summed up: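 HepG2 cells stably carrying hCAR and a CYP2B6-2.2kb reporter were plated 4 h, then given compounds at 15 concentrations plus PK11195 (final 0.75 uM). After 23 h at 37 C, viability was read by CellTiter-Fluor fluorescence.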

A short description of test [16]: qHTS assay to identify small molecule antagonists of the constitutive androstane receptor (CAR) signaling pathway - cell viability counter screen (AID 1224837). Also: nearly all actives have a fitted effect of over 45% in size. Also: potency is read from the fitted curve at half-maximal effect. Summed up: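 CITCO at 50 nM final was added alongside compounds (15 concentrations) to double-stable hCAR/CYP2B6-2.2kb HepG2 cells. Following 23 hr at 37 C, cell viability was quantified by CellTiter-Fluor fluorescence intensity.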

For test [17], the target named is Nuclear receptor subfamily 1 group I member 3 (Homo sapiens) (UniProt Q14994). As to the kind of experiment: qHTS assay to identify small molecule agonists of the constitutive androstane receptor (CAR) signaling pathway (AID 1224839). Also: nearly all actives have a fitted effect of over 15% in size. Summed up:
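HepG2 cells stably expressing hCAR and a CYP2B6-2.2kb luciferase reporter were treated with compounds at 15 concentrations plus 0.75 uM PK11195 (final) for 24 h at 37 C; luminescence was read after ONE-Glo addition.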

The nature of test [18]: qHTS RealTime-Glo MT Cell Viability Assay in HepG2 cells - 40 hour (AID 1224870). Also: nearly all actives have a fitted effect of over 50% in size. Summed up: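 Real-time viability: cells seeded at 600 per well together with NanoLuc and cell-permeant prosubstrate, compounds added after 5 h incubation. Luminescence tracked at 0, 8, 16, 24, 32 and 40 h of exposure.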
Test [19] is described as follows: qHTS RealTime-Glo MT Cell Viability Assay in HEK293 cells - 32 hour (AID 1224868). Also: nearly all actives have a fitted effect of over 50% in size. Also: potency is read from the fitted curve at half-maximal effect. Summed up:
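Luminescence generated by NanoLuc from substrate produced by living HEK293 cells served as the viability signal. Each value reflects the reading at its stated time point during continuous 40 h compound exposure at 37 C.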
% is scaled to controls: 0 for no effect and ±100 for the full control effect.

Nuclear receptor subfamily 1 group I member 3 (Homo sapiens), sequence (Q14994 whole entry, looked up): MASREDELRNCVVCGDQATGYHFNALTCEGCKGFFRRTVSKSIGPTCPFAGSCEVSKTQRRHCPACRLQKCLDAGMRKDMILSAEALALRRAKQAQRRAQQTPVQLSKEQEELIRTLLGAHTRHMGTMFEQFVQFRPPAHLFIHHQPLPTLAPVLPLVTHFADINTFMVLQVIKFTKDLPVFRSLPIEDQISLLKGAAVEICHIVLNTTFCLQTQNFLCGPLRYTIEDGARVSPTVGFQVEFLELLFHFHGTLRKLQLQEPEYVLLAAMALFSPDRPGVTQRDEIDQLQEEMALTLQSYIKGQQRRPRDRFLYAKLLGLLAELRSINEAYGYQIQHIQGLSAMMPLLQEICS
Thyrotropin receptor (Homo sapiens), sequence (P16473 whole entry, looked up): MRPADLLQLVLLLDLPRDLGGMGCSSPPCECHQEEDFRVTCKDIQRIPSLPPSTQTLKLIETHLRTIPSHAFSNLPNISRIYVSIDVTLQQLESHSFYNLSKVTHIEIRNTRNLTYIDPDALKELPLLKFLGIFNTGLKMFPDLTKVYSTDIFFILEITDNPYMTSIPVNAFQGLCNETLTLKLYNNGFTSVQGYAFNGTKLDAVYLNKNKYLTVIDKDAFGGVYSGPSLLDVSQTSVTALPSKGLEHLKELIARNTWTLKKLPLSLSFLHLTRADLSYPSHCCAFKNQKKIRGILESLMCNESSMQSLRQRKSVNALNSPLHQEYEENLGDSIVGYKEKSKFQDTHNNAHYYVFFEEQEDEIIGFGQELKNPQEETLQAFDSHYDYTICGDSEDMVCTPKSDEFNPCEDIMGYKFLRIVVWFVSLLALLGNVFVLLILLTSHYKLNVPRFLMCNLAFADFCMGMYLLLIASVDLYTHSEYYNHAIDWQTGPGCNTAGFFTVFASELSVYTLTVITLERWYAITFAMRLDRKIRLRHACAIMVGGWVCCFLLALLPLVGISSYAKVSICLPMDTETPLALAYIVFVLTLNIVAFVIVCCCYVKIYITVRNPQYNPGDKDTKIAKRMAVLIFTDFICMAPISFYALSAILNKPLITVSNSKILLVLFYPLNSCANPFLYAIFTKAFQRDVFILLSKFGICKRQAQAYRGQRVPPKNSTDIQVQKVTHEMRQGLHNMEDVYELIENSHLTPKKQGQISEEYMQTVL
Luciferin 4-monooxygenase (Photinus pyralis), sequence (P08659 whole entry, looked up): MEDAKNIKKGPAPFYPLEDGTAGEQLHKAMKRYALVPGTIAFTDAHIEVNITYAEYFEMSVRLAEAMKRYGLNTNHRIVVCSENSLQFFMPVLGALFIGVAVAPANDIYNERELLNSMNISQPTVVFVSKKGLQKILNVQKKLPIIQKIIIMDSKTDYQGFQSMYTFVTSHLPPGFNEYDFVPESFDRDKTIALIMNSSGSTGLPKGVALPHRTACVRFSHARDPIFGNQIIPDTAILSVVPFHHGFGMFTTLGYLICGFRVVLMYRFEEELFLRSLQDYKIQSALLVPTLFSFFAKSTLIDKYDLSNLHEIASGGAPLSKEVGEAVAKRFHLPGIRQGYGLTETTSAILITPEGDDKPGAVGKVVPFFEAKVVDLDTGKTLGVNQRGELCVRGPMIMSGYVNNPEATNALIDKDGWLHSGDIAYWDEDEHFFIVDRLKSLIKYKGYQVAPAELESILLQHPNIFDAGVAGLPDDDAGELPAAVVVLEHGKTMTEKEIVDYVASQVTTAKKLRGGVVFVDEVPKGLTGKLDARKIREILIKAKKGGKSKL

Regarding `CCOc1ccccc1N`, the Potency entry in [1], in test [2], in test [3], in test [5], in test [6] and in test [7] was “inactive” throughout. Further, the Potency entry in [8], in test [13] and in test [14] was “inactive” each time. Further, the Potency in test [4] was 15.2 µM (active); in test [10], 44.7 µM (active); in test [11] it was 12.1 µM (active). Further, the result in test [9] was inactive. Also, the activity change, positive = activation in test [12] was -59%.
For the compound `Cc1ccccc1C(=O)Nc1ccc(C(=O)N2CCCC(O)c3cc(Cl)ccc32)c(C)c1` (stereo unspecified), the Potency entry in test [15], in test [16], in [2], in [17], in test [3] and in test [4] was “inactive” in each case. For the same compound, the Potency result in test [5], in test [7], in test [8], in [10], in [13] and in test [14] was “inactive” throughout. In [18], the Potency entry is “inactive”. In test [9], the compound was classed as inactive. The activity change, positive = activation in test [12] is -27% [at 42.5 µM].
Take `CCCNC(C)C(=O)Nc1c(C)csc1C(=O)OC` (stereo unspecified): the Potency entry in [1], in test [15], in [16], in test [17], in test [3] and in [4] was “inactive” in each case. The Potency entry in test [5], in [6], in test [7], in test [8], in test [10] and in test [11] was “inactive” throughout. Further, the Potency result in [13], in [19] and in test [14] was “inactive” throughout. Also, the activity change, positive = activation in test [12] is -1.49% [at 42.5 µM].
For the compound `CCCCCCCCc1ccc(S(=O)(=O)O)cc1`, the Potency result in test [15], in [16], in test [2], in [17], in [3] and in test [6] was “inactive” each time. The Potency result in test [8], in [10], in test [13], in test [19], in test [14] and in [18] was “inactive” each time.
Turning to `CC[C@H]1CC[C@H](NCc2cc3c(cc2OC)[C@H]2C[C@H]2C(=O)N3C)[C@H](c2ccccc2)N1`, the Potency result in [1], in test [5], in [6], in test [7], in test [8] and in test [10] was “inactive” in each case. Besides, the Potency result in [14] and in test [18] was “inactive” throughout. The Potency was 21.7 µM (active) in test [4], 27.3 µM (active) in test [11] and 19.5 µM (active) in test [19]. Further, in test [9], the result was inactive. For the same compound, in test [12], the activity change, positive = activation is -40.9%.
For the compound `CCCCNC(=S)NCCCC`, the Potency entry in [1], in test [17], in [5], in [8], in test [10] and in test [13] was “inactive” in each case. For the same compound, the Potency entry in test [19], in test [14] and in [18] was “inactive” each time. Moreover, the Potency is 48.6 µM (active) in test [16], 48.6 µM (active) in [2] and 68.6 µM (active) in test [11]. In test [9], the outcome was inactive. Besides, in test [12], the activity change, positive = activation is -66.6%.
For `NNS(=O)(=O)c1ccc(Oc2ccc(S(=O)(=O)NN)cc2)cc1`, the Potency entry in test [1], in test [15], in [16], in test [3], in [4] and in test [5] was “inactive” in each case. Further, the Potency entry in test [6], in test [7], in [8], in test [10], in test [11] and in [13] was “inactive” each time. Moreover, the Potency entry in [19], in [14] and in test [18] was “inactive” each time. In addition, the outcome in test [9] was inactive. Further, the activity change, positive = activation in test [12] is -13.2%.
